High-throughput results deposited in PubChem by National Center for Advancing Translational Sciences (NCATS).
ERK EGF inh = qHTS Assay for Inhibitors of the ERK Signaling Pathway using a Homogeneous Screening Assay; Stimulation with EGF. HEK293-V1b, EGF-stimulated phospho-ERK AlphaScreen. Potency, µM (top dose mostly 11.5 µM), most hits filed as inhibitors. 130,000 tested, 0.41% active. AID 1454, 2008; active means well fitted inhibition curve with a large enough effect; further: nearly all actives have a fitted effect of over 55% in size
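V1b-HEK293, 1% FBS o/n; cpd 30 min 37C; EGF 25 nM final, 5 min; lyse 10 min; AlphaScreen beads 5 h RT. Normalized DMSO basal vs EGF max; Hill AC50.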
Each line names hits and unclear results; the compound was inactive in the other large screens. This excerpt belongs to a sample that is enriched for hits.

CC1CCC(C(C)C)[C@H](O)C1 (stereo partly drawn)	none
CN(C)c1ccc(/C=C2\CCC/C(=C\c3ccccc3)C2=O)cc1	none
O=C(/C=C/c1cccnc1)/C=C/c1cccnc1	ERK EGF inh 10µM
Cc1ccc(S(=O)(=O)NC(=O)O[C@@H]2C(=O)c3cc(Br)ccc3O[C@H]2c2ccc3c(c2)OCO3)cc1	none
CC(C)C(NS(=O)(=O)c1c(Cl)cccc1Cl)C(=O)OCC(=O)c1c[nH]c2ccccc12 (stereo not drawn)	ERK EGF inh 25.1µM
Cc1nc(N2CCOCC2)c2nc(-c3ccccc3)n(CCN(C)C)c2n1	none
CCCCC/C=C\C=C\C(O)CCCCCCCC(=O)O (stereo not drawn)	none
COCCCNC(=O)c1cc2cc(Br)ccc2oc1=O	none
COCCN1C(=O)N[C@@H](c2cccc(C(F)(F)F)c2)C(C(C)=O)=C1C	none
CC(=O)N1/C(=C/c2ccc(N(C)C)cc2)C(=O)c2ccccc21	ERK EGF inh 25.1µM
CC1(C)CC(=O)c2cc(NC(=O)c3ccc(F)cc3)c(=O)oc2C1	none
CCCC/C=C/C(NC(=O)OCc1ccccc1Cl)c1ccccc1 (stereo not drawn)	none
CCCCNC(=O)C(c1ccc(OCC(=O)OC)c(C(=O)OC)c1)N(CCC1=CCCCC1)C(=O)CCCCCN1C(=O)NC(c2ccc(-c3ccccc3)cc2)C(C(=O)OCc2ccccc2)=C1C (stereo not drawn)	none
Cc1c(N=c2scc(-c3ccccc3)n2C)c(=O)n(-c2ccccc2)n1C	none
CCNc1ccc(C(=O)OCC(=O)NC(C)c2ccccc2)cc1[N+](=O)[O-] (stereo not drawn)	none
Cc1ccc(O)c(C(=O)c2cc(C#N)c(=O)n(C(C)c3ccccc3)c2)c1 (stereo not drawn)	none
CCC(C)C1=CC(=Nc2c(C)n(C)n(-c3ccccc3)c2=O)C=C(C(C)CC)C1=O (stereo not drawn)	ERK EGF inh 16µM
COCC(C)Nc1ccc(S(=O)(=O)N2CCCC2)cc1[N+](=O)[O-] (stereo not drawn)	none
COC(=O)[C@@]1(Cc2ccc(F)cc2)[C@H]2c3cc(C(=O)N4CCCC4)n(Cc4ccccn4)c3C[C@H]2CN1C(=O)c1ccccc1	none
CN(CCCNC(=O)c1cc2c(Cl)nc3ccccc3c2s1)Cc1ccccc1	ERK EGF inh 25.1µM
COc1ccccc1C(=O)C1CCCN(C(=O)c2cccnc2SC)C1 (stereo not drawn)	none
CCOC(=O)c1ccc(Nc2ncnc3ccccc23)cc1	none
Cc1ccc(O)c(C(=O)c2cc(C#N)c3nc4ccccc4n3c2)c1	ERK EGF inh 31.6µM
Cc1ccc(C(=O)OCC(=O)c2c[nH]c3ccccc23)cc1	none
COC(CNC(=O)c1cccnc1)OC	none
C[C@]1(c2ccccc2)OC(C(=O)O)=CC1=O	none
O=C(Nc1ccccc1)OC[C@H](CN1CCCCC1)OC(=O)Nc1ccccc1	none
CCn1ncc(CN2CCN(Cc3cccc(OC)c3)C(CCO)C2)c1C (stereo not drawn)	none
COc1ccc(NC(=O)c2cc3cccc(OC)c3oc2=Nc2ccc(C(=O)O)cc2)cc1OC	none
CC(C)(C)c1ccc(OC(=O)c2cccnc2)cc1	none
Cc1cccc(C)c1NC(=O)c1cccc2c1-c1ccccc1C2=O	none
Cc1cccc(C(=O)Nc2ccc(C(=O)/C=C/c3cccnc3)cc2)c1	none
CCCC1(C(=O)OC)C=C2C(=C(C)C(=O)C2C)CN1 (stereo not drawn)	none
CC1(C)Cc2c(c(N3CCOCC3)nc3sc(C(=O)N4CCCCC4)c(N)c23)CO1	none
CCN(CC)CCCNC(=O)c1cc2c(Cl)nc3ccccc3c2s1	none
O=C(O)CNS(=O)(=O)c1cccc(Cl)c1	none
CN1C(=O)/C(=C/C=C2/CCCN2C)N(C)C1=S	none
COCCCNC(=O)c1ccc2c3c(onc13)-c1ccccc1C2=O	ERK EGF inh 31.6µM
COC(=O)Cc1c(C(=O)OC)nnn1-c1cccc(C(F)(F)F)c1	none
CC(c1ccccc1)N1C(=O)/C(=C/c2ccncc2)SC1=S (stereo not drawn)	ERK EGF inh 22µM
CCOc1cc(/C=C/c2cc(C(=O)O)c3ccccc3n2)ccc1O	none
COC(=O)c1cc(C(=O)OCC(=O)N2c3ccccc3NC(=O)C2(C)C)cc([N+](=O)[O-])c1	none
CCc1ccccc1N1C(=O)[C@@H]2Cc3ccccc3CN2C1=O	none
COc1ccc(C2c3ccc4ccccc4c3Oc3ncn(CCCO)c(=N)c32)cc1 (stereo not drawn)	ERK EGF inh 39.8µM
COc1cc(/C=C/c2cc(C(=O)O)c3ccccc3n2)cc(OC)c1O	ERK EGF inh 32µM
CCOc1cc(/C=C/c2cc(C(=O)O)c3ccccc3n2)ccc1OC	none
COC(=O)CC1C(C)(C)C2(O)OC34CC2C(=O)[C@@]1(C)C3CC[C@]1(C)C4=CC(=O)OC1c1ccoc1 (stereo partly drawn)	none
C=CCOc1ccc(/C=C2\SC(=S)N(C(C(=O)O)c3ccccc3)C2=O)cc1 (stereo not drawn)	none
Oc1c(CN2CCOCC2)cc2c(c1-c1c(O)c(CN3CCOCC3)cc3c1CCCC3)CCCC2	none
Cc1cc(CNC(=O)[C@@H]2C[C@H]2[C@@H](NP(=O)(c2ccccc2)c2ccccc2)c2ccccc2)nn1C	none
COCCN=C1OC(=O)N2C(=O)C3=C4C(C[C@H]5C(=O)N(CC(=O)OC)C(=O)[C@H]5[C@H]4[C@@]12Cc1ccccc1)[C@H]1C(=O)N(CC(=O)OC)C(=O)[C@H]1[C@H]3C (stereo partly drawn)	none
Cc1ccc(O)c(C(=O)c2cc(C#N)c(=O)n(Cc3ccccc3)c2)c1	none
Cc1cc(/C=C2/C(=O)N(C)C(=S)N2C)ccc1N1CCCC1	ERK EGF inh 25µM
COC(=O)CNC(=O)C1(C)C=CC2(CCCCC2)N1C(=O)OC (stereo not drawn)	none
CN(CCOc1ccc(C[C@H](Nc2ccccc2C(=O)c2ccccc2)C(=O)O)cc1)c1ccccn1	none
CCSc1ccc(C(=O)Nc2cccc(C)n2)cc1[N+](=O)[O-]	none
